Experiments:
Assay type in all cases: functional
[1] = target: Solute carrier family 2, facilitated glucose transporter member 1 (Homo sapiens) (UniProt P11166); experiment: ST_JUDE_LEISH: Cytotoxicity at 2uM final concentration against transgenic Leishmania Mexicana promastigotes LmGLUT1 that are glucose transport deficient and complemented with the human glucose transporter GLUT1. Activity is measured by DNA content using SYBR green in vitro
[2] = target: Hexose transporter 1 (Plasmodium falciparum) (UniProt O97467); experiment: ST_JUDE_LEISH: Cytotoxicity at 2uM final concentration against transgenic Leishmania Mexicana promastigotes LmPfHT that are glucose transport deficient and complemented with the Plasmodium falciparum hexose transporter. Activity is measured by DNA content using SYBR green in vitro
[3] = target: Glucose transporter (Leishmania mexicana) (UniProt O61059); experiment: ST_JUDE_LEISH: Cytotoxicity at 2uM final concentration against transgenic Leishmania Mexicana promastigotes LmGT2 that are glucose transport deficient and complemented with the L. Mexicana glucose transporter 2. Activity is measured by DNA content using SYBR green in vitro

Solute carrier family 2, facilitated glucose transporter member 1 (Homo sapiens), sequence (P11166 whole entry): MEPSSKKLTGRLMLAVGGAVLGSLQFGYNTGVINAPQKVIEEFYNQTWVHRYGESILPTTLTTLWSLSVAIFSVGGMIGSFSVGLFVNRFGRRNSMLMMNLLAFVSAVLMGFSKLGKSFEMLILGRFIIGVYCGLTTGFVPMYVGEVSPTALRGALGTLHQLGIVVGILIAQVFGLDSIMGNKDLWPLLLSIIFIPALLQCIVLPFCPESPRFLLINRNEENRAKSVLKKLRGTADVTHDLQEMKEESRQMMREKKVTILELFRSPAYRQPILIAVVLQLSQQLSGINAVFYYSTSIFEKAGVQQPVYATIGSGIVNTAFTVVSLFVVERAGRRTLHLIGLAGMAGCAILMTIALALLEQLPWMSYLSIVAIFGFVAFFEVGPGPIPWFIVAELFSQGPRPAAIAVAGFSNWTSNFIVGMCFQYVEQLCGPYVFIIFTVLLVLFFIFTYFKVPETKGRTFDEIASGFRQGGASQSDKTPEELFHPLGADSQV

Row | SMILES | inhibition [1] [%] | inhibition [2] [%] | inhibition [3] [%]
1 | Cc1cc(OCCN2CCCCC2)ccc1NC(=O)c1cccc2c(=O)n(Cc3ccc(Cl)cc3)cnc12 | 103 | 104 | 105
2 | O=C(NC1CC1)c1cnc(N2CCC(OCc3ccccc3)CC2)c(Cl)c1 | 1.59 | 3.18 | -1.03
3 | C[C@@H](Oc1cc(-n2cnc3ccc(OCC4CCN(S(C)(=O)=O)CC4)cc32)sc1C(N)=O)c1ccccc1C(F)(F)F | 11.6 | 9.1 | 4.63
4 | CCC(C)Oc1ccc(CCCON2C(N)=NC(N)=NC2(C)C)cc1 (stereo not drawn) | 12.6 | 20.2 | 13.8
5 | C[C@H](Nc1c(Nc2ccc3[nH]ccc3c2)c(=O)c1=O)C1CCCCC1 | -1.55 | 0.15 | -0.44
6 | COc1cc(CNC[C@@H](O)[C@H](Cc2ccccc2)NC(=O)c2cc(OC(C)C)cc(N3CCCCS3(=O)=O)c2)cc(OC)c1 | 2.15 | 2.12 | 1.3
7 | COc1ccc(-c2cnc(N)nc2N)cc1Cl | 1.93 | 1.5 | 2.06
8 | COc1cccc(CNC(=O)[C@@H]2CN(C(=O)c3ccccc3)CCN2)c1 | -0.92 | 0.03 | 0.71
9 | Cc1cc(NC(=O)NCCN2CCC(NS(=O)(=O)c3ccc(Br)cc3)C2)c2ccccc2n1 (stereo not drawn) | 4.43 | 3.86 | 3.49
10 | C=CCn1c(=N)c(C(=O)NCc2ccc(F)cc2)cc2c(=O)n3cccc(C)c3nc21 | 3.56 | 3.45 | 2.22
11 | COc1cc(F)c2ncc(Cl)c(C(O)CN3CCC(NC(=O)c4ccc5c(n4)NC(=O)CO5)CC3)c2c1 (stereo not drawn) | 1.02 | 0.57 | -1.35
12 | COc1cc(C2=NN(S(=O)(=O)c3c(C)cc(C)cc3C)CCCC2)ccc1Cl | 4.03 | 3.46 | 3.33
13 | Cc1ncc(CN2CCC(C(=O)Nc3ccc(-c4nc5ccccc5o4)cc3)CC2)s1 | -2.13 | -3.66 | -0.97
14 | CCc1cn2c3c(cc(C(=O)N[C@@H](Cc4ccccc4)[C@H](O)CNC4CCOCC4)cc13)N(CC(F)(F)F)S(=O)(=O)CC2 | 2.22 | 2.72 | 0.88
15 | CC(=O)Oc1c(Cl)c(C)nc(C)c1-c1ccc(Oc2ccc(Cl)cc2)cc1 | 9.11 | 9.67 | 4.45
16 | COc1ccc(C2CC(=O)C3=C(C2)NC(C)=C(C(=O)OC(C)C)C3c2c(F)cccc2Cl)cc1OC (stereo not drawn) | 2.24 | 0.57 | 0.75
17 | Fc1ccc2[nH]c(-c3cccc(-c4cccc(CNCc5ccccc5)c4)c3)nc2c1 | 0.07 | -0.96 | -0.93
18 | CC(=O)c1cccc2c(NC(=O)Nc3ccc4nccc(N5CCN(C)CC5)c4c3)cccc12 | 7.67 | 6.04 | 7.35
19 | Cc1cccc2nc(-c3cccc(-c4cccc(NC(=O)c5cccnc5)c4)c3)[nH]c12 | 2.26 | -0.15 | -3.86
20 | N=C(N)NCCN(Cc1ccccc1)c1ccccc1 | 2.42 | 1.13 | 2.3
21 | Cc1cccc(CN2CCC(Oc3ccc(NC(=O)c4cccs4)cc3Cl)CC2)n1 | 5.76 | 3.92 | 2.69
22 | O=c1cc(NCCCNCc2cc(Cl)cc(Cl)c2OCc2ccc(Cl)cc2)[nH]c2ccccc12 | 1.67 | 0.9 | 3.19
23 | CCc1c[nH]c2c(N(c3ccccc3)S(C)(=O)=O)cc(C(=O)N[C@@H](Cc3ccccc3)[C@H](O)CNC(C)(C)CCCC(C)C)cc12 | 0.74 | 1.65 | 0.18
24 | Cc1cc(C2NC(=O)c3ccccc3N2)c(C)n1-c1ccc2c(c1)OCO2 (stereo not drawn) | 4.98 | 3.59 | 4.51

Row | SMILES | inhibition [1] [%] | inhibition [2] [%] | inhibition [3] [%]
25 | Nc1ccc2[nH]cc(C3CCN(CC4CCC(NC(=O)/C=C/c5ccc(Cl)c(Cl)c5)CC4)CC3)c2n1 (stereo not drawn) | -2.2 | -0.28 | -4.12
26 | CN1CCN(c2ccnc3ccc(NC(=O)Nc4ccc(-c5ccccc5)cc4)cc23)CC1 | 3.26 | 2.25 | 2.96
27 | Cc1ccc2c(c1)c(C1CCN(C(=O)c3ccc([N+](=O)[O-])o3)CC1)cn2C | 8.36 | 9.14 | 4.16
28 | CNCCCNc1ccnc2cc(Cl)ccc12 | 3.07 | 4.53 | 5.03
29 | CC(=O)Nc1nc(C(=O)Nc2cccc(-c3ccc(-c4nc5cccc(C)c5[nH]4)cc3)c2)cs1 | 8.06 | 7.51 | 6.75
30 | Cc1cc(C(=O)Nc2nc(-c3ccccn3)nc3ccsc23)no1 | 75.8 | 75.1 | 68.5
31 | NC(=O)c1ccsc1NC(=O)CNC(c1ccccc1)c1ccccc1 | 2.02 | 3.09 | 1.15
32 | Cc1nc(N)nc(N)c1-c1ccc(Br)c([N+](=O)[O-])c1 | 1.12 | 2.99 | 2.4
33 | CCC(C)NS(=O)(=O)c1ccc2nc(Nc3ccc(C)c(Cl)c3)n(C3CCCCC3)c2c1 (stereo not drawn) | 5.56 | 5.72 | 4.46
34 | Cc1cc(N)cc2nc(-c3ccc(N)cc3)[nH]c12 | 3.09 | 2.43 | 1.68
35 | COc1ccc2ncc(Cl)c(CCN3CC[C@@H](CNCc4cc5c(cn4)OCS5)C3)c2n1 | 6.89 | 7.89 | 12.2
36 | CC1(C)N=C(N)N=C(N)N1c1cc(Cl)c(Cl)cc1Cl | -2.58 | -2.74 | -3.01
37 | CCC(CN1C(=N)NC(c2ccccc2)(c2ccccc2)C1=O)c1ccccc1 (stereo not drawn) | -0.75 | -2.3 | 0.9
38 | CC(C)c1sc(N2CCCCC2)nc1C(=O)Nc1ccc(F)cc1C(F)(F)F | 2.82 | 0.82 | 2.35
39 | COc1ccc(S(=O)(=O)NC2CCN(CCNC(=O)Nc3cc(C)nc4ccccc34)C2)cc1 (stereo not drawn) | -0.6 | -0.21 | -0.75
40 | NC(=O)c1sc(-n2cnc3ccccc32)cc1OCc1ccccc1[N+](=O)[O-] | 8.87 | 7.21 | 6.48
41 | CS(=O)(=O)Cc1ccc(Nc2nccc(-c3c(-c4cccc(NC(=O)C5CCCCC5)c4)nn4ncccc34)n2)cc1 | 3.22 | 5.62 | 1.63
42 | O=C(Nc1cccc(C(F)(F)F)c1)Nc1cc(F)c(F)cc1Cl | 1.86 | 1.72 | 2.36
43 | CC(=O)Nc1ccc(S(=O)(=O)Nc2c(C)cc(Cc3cnc(N)nc3N)cc2C)cc1 | -0.22 | 0.02 | -0.69
44 | CC(C)c1cccc(C(NC(=O)[C@H]2Cc3ccccc3CN2C(=O)c2cccc(N3CCOCC3)c2)C2CCCC2)c1 (stereo partly drawn) | 1 | 0.21 | 0.64
45 | COc1cc(C)c(NC(=O)c2cccc3c(=O)c(C)c(-c4ccccc4)oc23)cc1OC | 6.49 | -0.38 | -1.52
46 | COc1cc2nc(N3CCC(CNC(=O)c4ccc(-c5cccc(C#N)c5)cc4)CC3)nc(N)c2cc1OC | 3.6 | 2.28 | 2.21
47 | CCc1nc(N)nc(N)c1-c1ccc(F)cc1 | 6.27 | 4.73 | 5.14
48 | COc1ccc2ncc(F)c(CCN3CCC[C@H](CNCc4ccc5c(n4)NC(=O)CS5)C3)c2n1 | 5.76 | 5.3 | 0.75

Row | SMILES | inhibition [1] [%] | inhibition [2] [%] | inhibition [3] [%]
49 | N=C(N)NC(=O)Nc1cc(Cl)c(Br)c(Cl)c1 | 3 | 6.09 | 2.88
50 | c1cc(-c2ccc(CNCCCN3CCOCC3)cc2)cc(-c2nc3ccccc3[nH]2)c1 | 1.09 | -0.33 | 2.29
51 | Cc1cccc(CN2CCN(c3ncc(C(=O)NC4CC4)cc3Cl)CC2)c1 | 4.67 | 2.14 | 2.71
52 | COc1ccc2nccc([C@@H](O)CN3CCC(NCCc4c[nH]c5ccccc45)CC3)c2c1 | 9.59 | 11 | 7.8
53 | O=C(Nc1cccc(-c2nn3ncccc3c2-c2ccnc(Nc3cccc(-c4cnco4)c3)n2)c1)c1c(F)cccc1F | 6.24 | 7.13 | 2.26
54 | O=C(/C=C/c1ccc(F)cc1)NC1CCC(CCN2CCc3ccc(-n4cccn4)cc3CC2)CC1 (stereo not drawn) | 11.7 | 12.9 | 7.81
55 | Cc1cc(NC(=O)c2cccs2)ccc1OC1CCN(Cc2ccc(F)cc2)CC1 | 1.65 | 2.76 | 5.08
56 | Cc1nc(O)c2c(ccc3ccc(CNc4ccc(C(=O)N[C@@H](CCC(=O)O)C(=O)O)c(F)c4)cc32)n1 | -0.83 | 0.87 | -0.16
57 | COc1ccc2nc(/N=C3\NC(c4ccccn4)(c4ccccn4)C(=O)N3C)[nH]c2c1 | 11.7 | 11.1 | 9.86
58 | CNCc1ccc(-c2cccc(CNCc3ccc(-c4ccccc4)cc3)c2)c(C(=O)OC)c1 | 1.39 | 2.72 | 2.91
59 | O=C(Nc1ccc(OC2CCN(Cc3ccsc3)C2)c(Cl)c1)c1ccc2ncccc2c1 (stereo not drawn) | -0.7 | 0.74 | -0.92
60 | COc1cc(Nc2nccc(Nc3ccc4c(C)n[nH]c4c3)n2)cc2ccccc12 | 5.04 | 2.79 | -0.29
61 | NS(=O)(=O)c1cccc(Nc2nccc(-c3c(-c4cccc(NC(=O)c5c(F)cccc5F)c4)nn4ccccc34)n2)c1 | 2.78 | 7.67 | 1.61
62 | Cc1cccc2nc(-c3ccc(-c4ccc(CN5CCN(CC6CCCN(C)C6)CC5)cc4)cc3)[nH]c12 (stereo not drawn) | 8.82 | 10.8 | 6.25
63 | CCNC(=O)Nc1cccc(-c2ccc(-c3nc4cccc(C)c4[nH]3)s2)c1 | 1.49 | 1.4 | 0.03
64 | N#Cc1ccc(N2CCN(Cc3ccc(-c4cccc(-c5nc6ccccc6[nH]5)c4)cc3)CC2)nc1 | 2.3 | 1.43 | 0
65 | Cc1cc(N[C@@H](CC(C)C)C(=O)NC2CCCC2)nc(NCc2ccccc2C)n1 | 4.21 | 4.39 | 1.62
66 | Cc1cc(O)c(CN(C)Cc2ccc3c(c2)OCCO3)cc1C(C)C | 4.86 | 5.38 | 2.54
67 | ON=C(c1nc2ccccc2[nH]1)c1nc2ccccc2[nH]1 | -0.84 | -0.51 | 0.76
68 | CC1(C)NC(N)=NC(=N)N1OCCCNC(=O)c1ccc(C(=O)NCCCON2C(=N)N=C(N)NC2(C)C)cc1 | 0.28 | 0.77 | 1.51
69 | COc1ccc(-c2ccc(NC(=O)c3ccccc3)cc2)cc1CN1CCCN(C)CC1 | 1.09 | -0.14 | -1.41
70 | O=C(N[C@H]1CCN(CCc2ccc(O[C@H]3CCNC3)c(Cl)c2)C1)c1ccc(Cl)c(Cl)c1 | 1.64 | 1.22 | 3.35
71 | CN1CCC(N(Cc2ccc(-c3ccc(Cl)cc3)cc2)C(=O)Cn2c(CCc3cccc(F)c3F)cc(=O)c3ccccc32)CC1 | 8.97 | 3.73 | 8.07

Reference: ChEMBL document CHEMBL3433997, “St. Jude Leishmania screening dataset” (2016)
